From PubChem BioAssay (NCI)
The panel holds about 83,000 compounds, 20% with a hit somewhere; the sample as a whole holds those more often.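 Single-concentration screen, 48 h exposure, 96-well plates. Endpoint: percent growth. Below 10 = active.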 The source made the active and inactive calls.

Legend:
Assay in all cases: NCI-60 one-dose screen, 48 h (100 = growth as untreated, 0 = no growth, -100 = all killed)
HCT-15 colon = conditions: 10 µM unless noted
HT29 colon = conditions: 10 µM unless noted
SNB-75 CNS = conditions: 10 µM unless noted
SNB-19 CNS = conditions: 10 µM unless noted
U251 CNS = conditions: 10 µM unless noted
PC-3 prostate = conditions: 10 µM unless noted
UACC-62 melanoma = conditions: 10 µM unless noted
LOX IMVI melanoma = conditions: 10 µM
SK-MEL-28 melanoma = conditions: 10 µM unless noted
SK-MEL-5 melanoma = conditions: 10 µM unless noted

Measured: growth

O=C(Cn1c(/C=C/c2cccc([N+](=O)[O-])c2)nc2ccccc2c1=O)Nc1ccccc1
inactive: HCT-15 colon 66.2% | HT29 colon 71.1% | SNB-75 CNS 70.1% | SNB-19 CNS 81.3% | U251 CNS 11.8% | PC-3 prostate 78.4% | UACC-62 melanoma 50.9% | LOX IMVI melanoma 33% | SK-MEL-28 melanoma 85.4%

C=C1CC[C@@H]2[C@]3(C)COC(c4cn[nH]c4-c4ccc(C)cc4)O[C@@H]3CC[C@@]2(C)[C@@H]1C/C=C1/C(=O)OCC1O (stereo partly drawn)
inactive: SNB-75 CNS 87.8% | SNB-19 CNS 37.7% | PC-3 prostate 37.6%
active: HCT-15 colon -72.9% | HT29 colon -6.69% | U251 CNS -63.3% | SK-MEL-5 melanoma -63.9% | UACC-62 melanoma -31.3% | SK-MEL-28 melanoma 6.8%

COc1ccccc1/C=C/C(=O)c1ccc(OC)c(S(N)(=O)=O)c1
inactive: HT29 colon 18.7% | SNB-19 CNS 27.3% | PC-3 prostate 48.5% | UACC-62 melanoma 44.4% | SK-MEL-28 melanoma 38.7%
active: HCT-15 colon 7.53% | SNB-75 CNS 8.99% | U251 CNS 5.14% | LOX IMVI melanoma 1.03%

Cc1cc(N=C2NC(=O)CS2)n[nH]1
inactive: HCT-15 colon 104% | HT29 colon 114% | SNB-75 CNS 107% | SNB-19 CNS 103% | U251 CNS 110% | PC-3 prostate 100% | UACC-62 melanoma 93.5% | LOX IMVI melanoma 94.6% | SK-MEL-28 melanoma 108%

NS(=O)(=O)c1ccc(N=Nc2c(O)n(CC(=O)Nc3ccccc3Cl)c3ccccc23)cc1
active: HT29 colon 7.23% | U251 CNS 6.28% | SK-MEL-5 melanoma -1.56%
inactive: HCT-15 colon 25.1% | SNB-75 CNS 52.8% | SNB-19 CNS 36.9% | PC-3 prostate 26.1% | UACC-62 melanoma 19.7% | SK-MEL-28 melanoma 21.2%

Cn1cc(-c2nnc(N)nc2-c2c[nH]c3ccc(F)cc23)c2cccnc21
inactive: HCT-15 colon 28.5% | HT29 colon 16.8% | SNB-75 CNS 24.4% | SNB-19 CNS 52.2% | U251 CNS 37.3% | PC-3 prostate 63.7% | SK-MEL-5 melanoma 20.9% | UACC-62 melanoma 36.9% | SK-MEL-28 melanoma 63.2%

COc1ccc(-c2nnc3ccc(N/N=C/c4ccc(C)cc4)nn23)cc1
inactive: HCT-15 colon 50% | HT29 colon 82.6% | SNB-19 CNS 92.6% | U251 CNS 44.9% | PC-3 prostate 72.2% | UACC-62 melanoma 88.9% | LOX IMVI melanoma 23.7% | SK-MEL-28 melanoma 93.6%
active: SNB-75 CNS -38.6%

O=C1Nc2cc(Cl)ccc2/C1=C/c1cccc(OCc2ccccn2)c1
inactive: SNB-75 CNS 51.3% | SNB-19 CNS 20.5% | PC-3 prostate 20.1% | SK-MEL-28 melanoma 39.5%
active: HCT-15 colon 7.16% | HT29 colon 0.146% | U251 CNS -17.4% | SK-MEL-5 melanoma 6.08% | UACC-62 melanoma 5.17%

COc1cccc(/C=C/C(=O)c2ccc(OC)c(S(N)(=O)=O)c2)c1
inactive: SNB-75 CNS 20.6% | SNB-19 CNS 27% | PC-3 prostate 48% | UACC-62 melanoma 52.6% | SK-MEL-28 melanoma 60.8%
active: HCT-15 colon -7.46% | HT29 colon 4.06% | U251 CNS -31.2% | LOX IMVI melanoma -69.9%

CSc1ccccc1NC(=O)c1ccc2nn(/C(C#N)=C/c3ccccn3)nc2c1
active: HCT-15 colon -62.8% | HT29 colon -91.9% | U251 CNS -81.6% | PC-3 prostate -57.7% | SK-MEL-5 melanoma -88.8% | UACC-62 melanoma -89.6% | SK-MEL-28 melanoma -91.4%
inactive: SNB-75 CNS 48.1% | SNB-19 CNS 12.3%

CCN1C(=O)/C(=N\N=C(/C)c2ccc3c(c2)Nc2ccccc2S3)c2cc(Cl)ccc21
active: SK-MEL-5 melanoma 7.2%
inactive: HCT-15 colon 46.7% | HT29 colon 71.6% | SNB-75 CNS 76% | SNB-19 CNS 64.4% | U251 CNS 73.7% | PC-3 prostate 40.5% | UACC-62 melanoma 32.7% | SK-MEL-28 melanoma 47.2%

N#Cc1ccc(/C=N/NC(=O)c2[nH]c3ccc(Br)cc3c2-c2ccccc2)o1
inactive: SNB-19 CNS 34.5% | PC-3 prostate 13.1% | UACC-62 melanoma 15.2% | SK-MEL-28 melanoma 27.4%
active: HCT-15 colon 8.65% | HT29 colon -15.3% | SNB-75 CNS 5.21% | U251 CNS 6.89% | SK-MEL-5 melanoma -65.5%

C=C1CCC2C3(C)COC(c4ccc(F)cc4)OC3CCC2(C)C1C/C=C1/C(=O)OCC1O (stereo not drawn)
active: HCT-15 colon -42.3% | HT29 colon -4.77% | SNB-75 CNS -21.6% | SNB-19 CNS -55.8% | U251 CNS -94.4% | PC-3 prostate -43.6% | SK-MEL-5 melanoma -90.3% | UACC-62 melanoma -8.34% | SK-MEL-28 melanoma -70.3%

C=C1CCC2C3(C)COC(c4ccccc4F)OC3CCC2(C)C1CC(O)C1=CCOC1=O (stereo not drawn)
inactive: SNB-75 CNS 43.9% | SNB-19 CNS 81.5% | U251 CNS 53.4% | PC-3 prostate 36.5% | SK-MEL-5 melanoma 65.8% | UACC-62 melanoma 73.6% | SK-MEL-28 melanoma 47.6%
active: HCT-15 colon 9.86% | HT29 colon 8.43%

Nc1nnc(-c2c[nH]c3ncc(Br)cc23)c(-c2c[nH]c3ccc(F)cc23)n1
inactive: HCT-15 colon 25.3% | HT29 colon 21.8% | SNB-75 CNS 33.7% | SNB-19 CNS 50.6% | U251 CNS 45.5% | PC-3 prostate 58.6% | UACC-62 melanoma 15.6% | SK-MEL-28 melanoma 29.8%
active: SK-MEL-5 melanoma 0.13%

S=C(NCCc1ccccc1)Nc1ccc(OCc2nc3ccccc3[nH]2)cc1
inactive: HCT-15 colon 98% | HT29 colon 108% | SNB-75 CNS 103% | SNB-19 CNS 102% | U251 CNS 99.7% | PC-3 prostate 105% | SK-MEL-5 melanoma 102% | UACC-62 melanoma 93.1% | SK-MEL-28 melanoma 110%

COCOc1cc2oc(C(=O)N[C@@H](Cc3ccccc3)C(O)C(=O)NCc3ccccc3)c(C)c(=O)c2cc1OCOC (stereo partly drawn)
inactive: HCT-15 colon 94.4% | HT29 colon 77.5% | SNB-75 CNS 21.7% | SNB-19 CNS 47.3% | U251 CNS 41.3% | PC-3 prostate 101% | SK-MEL-5 melanoma 49.9% | UACC-62 melanoma 63.6% | SK-MEL-28 melanoma 70.9%

C[C@H](Nc1nc(NCCc2ccccc2)nc2ccccc12)c1ccccc1
active: HCT-15 colon -91.2% | HT29 colon -90.6% | SNB-75 CNS -44.6% | SNB-19 CNS -75% | U251 CNS -77.7% | PC-3 prostate -54.5% | SK-MEL-5 melanoma -100% | UACC-62 melanoma -95% | SK-MEL-28 melanoma -98.5%

O=C(NNc1nc2cc(C(F)(F)F)ccc2n2cccc12)c1cnccn1
active: HCT-15 colon -49.6% | HT29 colon 2.58% | SNB-75 CNS -69.4% | SNB-19 CNS -56.6% | U251 CNS -95.5% | PC-3 prostate -54.8% | UACC-62 melanoma -41.1% | LOX IMVI melanoma -67% | SK-MEL-28 melanoma -36.8%

NS(=O)(=O)c1ccc(-n2cc(-c3cccc(NC(=O)c4ccc(Cl)c(C(F)(F)F)c4)c3)nn2)cc1
active: HT29 colon 9.41% | SNB-75 CNS 5.75% | U251 CNS -54.8% | LOX IMVI melanoma -33.3% | SK-MEL-28 melanoma -14.5%
inactive: HCT-15 colon 41.6% | SNB-19 CNS 32.3% | PC-3 prostate 17.7% | UACC-62 melanoma 35%

COc1ccc(C(=O)Nc2n[nH]c(Nc3ccccc3)c2C#N)cc1
inactive: HCT-15 colon 102% | HT29 colon 112% | SNB-75 CNS 112% | SNB-19 CNS 99.5% | U251 CNS 111% | PC-3 prostate 111% | UACC-62 melanoma 99.6% | LOX IMVI melanoma 98.3% | SK-MEL-28 melanoma 103%

CC(=O)NNc1ccc2nnc(-c3ccccc3)n2n1
inactive: HCT-15 colon 103% | HT29 colon 129% | SNB-75 CNS 90.3% | SNB-19 CNS 97.3% | U251 CNS 101% | PC-3 prostate 107% | UACC-62 melanoma 98.6% | LOX IMVI melanoma 99.3% | SK-MEL-28 melanoma 107%

Cc1cc(C)n(-c2ccc3nnc(-c4ccccc4)n3n2)n1
inactive: HCT-15 colon 86.4% | HT29 colon 115% | SNB-75 CNS 94.4% | SNB-19 CNS 98.3% | U251 CNS 102% | PC-3 prostate 104% | UACC-62 melanoma 99.9% | LOX IMVI melanoma 77.3% | SK-MEL-28 melanoma 122%

O=C(N=Nc1c(O)[nH]c2ccc([N+](=O)[O-])cc12)c1ccc2nc(-c3ccccc3)[nH]c2c1
inactive: HCT-15 colon 105% | HT29 colon 110% | SNB-75 CNS 95.7% | SNB-19 CNS 43.6% | U251 CNS 34.8% | SK-MEL-5 melanoma 97.7% | UACC-62 melanoma 75.5% | SK-MEL-28 melanoma 60.8%

Cc1ccc(S(=O)(=O)c2nc(S(=O)(=O)c3ccc(C)cc3)c(N3CCC(O)CC3)s2)cc1
inactive: HCT-15 colon 22.9% | HT29 colon 77.8% | SNB-75 CNS 97.5% | SNB-19 CNS 68.3% | U251 CNS 57.7% | SK-MEL-5 melanoma 78.1% | UACC-62 melanoma 42% | LOX IMVI melanoma 50.5% | SK-MEL-28 melanoma 81.9%

O=C(Nc1ccc(C(F)(F)F)cc1)Nc1ccc2oc(=O)ccc2c1
active: HT29 colon 9.84% | U251 CNS -0.283% | LOX IMVI melanoma -83.8%
inactive: HCT-15 colon 10.1% | SNB-75 CNS 44.1% | SNB-19 CNS 29.5% | PC-3 prostate 13.6% | UACC-62 melanoma 28% | SK-MEL-28 melanoma 37.6%

CC(=O)N1CCN(Cc2ccc3c(NNC(=O)c4cnccn4)nc4cc(F)ccc4n23)CC1
inactive: HCT-15 colon 30.3% | HT29 colon 35.9% | SNB-75 CNS 65.7% | SNB-19 CNS 25.4% | U251 CNS 13.1% | PC-3 prostate 40.9% | LOX IMVI melanoma 10.3% | SK-MEL-28 melanoma 30.4%
active: UACC-62 melanoma 9.03%

N#Cc1c(-c2cccc3ccccc23)cc(-c2cccc(OCC(=O)O)c2)[nH]c1=O
inactive: HCT-15 colon 100% | HT29 colon 102% | SNB-75 CNS 73.7% | SNB-19 CNS 97.1% | U251 CNS 103% | SK-MEL-5 melanoma 100% | UACC-62 melanoma 90.5% | SK-MEL-28 melanoma 102%

Cc1cc2c(cc1Cl)C(=O)/C(=C/c1ccc(F)cc1)O2
inactive: HCT-15 colon 97.8% | HT29 colon 102% | SNB-75 CNS 95% | SNB-19 CNS 90.3% | U251 CNS 89.9% | SK-MEL-5 melanoma 93% | UACC-62 melanoma 76.6% | SK-MEL-28 melanoma 111%
